Rab9 prom act = activates the Rab9 promoter | Potency, µM (doses to about 9.22 µM), hits mostly activators | actives 2.8% (n = 320,000) | Huh7 Rab9 promoter-luciferase reporter, luminescence, 24 h; note: nearly all actives have a fitted effect of over 60% in size
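Cells were plated at 1500 per well in reduced-serum medium with 10% FBS and left 2 h. Compound in DMSO was then added for 24 h at 37 °C. Reporter signal was read by luminescence after 10 min with luciferase detection reagent.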
SMN2 splice up = increases expression of the SMN2 splice variant; HEK293 SMN2-luciferase splicing reporter, luminescence, 30-36 h; Potency, µM (highest dose often 46.1 µM), hits mostly activators; actives 2.8% (n = 210,000); AID 1458; note: nearly all actives have a fitted effect of over 55% in size
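qHTS luciferase splicing reporter: luminescence rises when SMN2 exon 7 is included in transfected HEK293 cells. Compound exposure lasted 30-36 h at 37C, with 4.5 mM final sodium butyrate as control, followed by a ONE-Glo read.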
NPC1 prom act = NPC1 promoter activation | Huh7 NPC1 promoter luciferase reporter, 24 h | Potency, µM (series often up to 9.22 µM), usual class: activators | actives 2.4% (n = 320,000); note: nearly all actives have a fitted effect of over 60% in size
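In 1536-well qHTS, Huh7 cells harboring an NPC1 promoter–luciferase construct received compound for 24 h; activation was quantified by luminescence following luciferase reagent addition.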
ELG1 genotoxic = induces genotoxicity in HEK293T cells with luciferase-tagged ELG1; HEK293T ELG1-luciferase reporter, luminescence, 16 h; Potency, µM (doses to about 46 µM), hits mostly activators; actives 1.3% (n = 330,000); note: nearly all actives have a fitted effect of over 60% in size
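Cells (2,000/well) expressing the ELG1-luciferase fusion are dosed by pin tool and kept 16 hr at 37 °C, 5% CO2. Signal comes from ONE-Glo luciferase reagent after 30 min at room temperature.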
FLuc modulator = inhibits or activates purified firefly luciferase, miR-21 counter-screen; purified FLuc, Km substrates, luminescence inhibition; Potency, µM (series often up to 57.5 µM), hits mostly inhibitors; actives 6.9% (n = 360,000); AID 588342; note: nearly all actives have a fitted effect of over 55% in size
Target sequence (P08659 whole entry, looked up): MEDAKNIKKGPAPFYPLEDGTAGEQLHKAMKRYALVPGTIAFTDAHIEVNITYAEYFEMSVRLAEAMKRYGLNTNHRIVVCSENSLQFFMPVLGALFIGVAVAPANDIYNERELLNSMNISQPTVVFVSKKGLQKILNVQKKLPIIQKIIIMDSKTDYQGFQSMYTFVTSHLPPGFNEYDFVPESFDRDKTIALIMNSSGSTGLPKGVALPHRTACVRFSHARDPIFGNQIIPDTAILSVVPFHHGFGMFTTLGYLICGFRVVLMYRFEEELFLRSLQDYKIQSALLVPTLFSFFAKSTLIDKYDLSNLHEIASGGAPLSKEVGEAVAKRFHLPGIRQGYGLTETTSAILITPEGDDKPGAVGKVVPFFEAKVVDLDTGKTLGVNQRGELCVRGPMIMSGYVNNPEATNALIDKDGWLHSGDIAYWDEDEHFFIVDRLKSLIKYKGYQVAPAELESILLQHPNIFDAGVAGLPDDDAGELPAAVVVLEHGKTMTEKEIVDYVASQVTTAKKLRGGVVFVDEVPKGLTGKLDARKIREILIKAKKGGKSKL
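Biochemical qHTS of compounds, final roughly 60 µM downward over six points, against 10 nM purified firefly luciferase using Km concentrations of substrates (10 uM D-luciferin, 10 uM ATP) in Tris acetate pH 7.5 buffer; luminescence output.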
Hits are given with their value; [ ] = dose if it differs, or a comment. The list is not random: actives were taken first. Their share in the collection is about 7.5%. Calls come from the whole dose curve; as a rule, active = well fitted curve in the direction sought with a large enough effect; inconclusive = small, poorly fitted or top-dose-only effect, or another doubt; inactive = no such curve, though single readings can be large; an effect the other way counts as inactive or inconclusive.

What do the screens show for `Cc1[nH]c2ccccc2c1/C=N/Nc1ccccc1[N+](=O)[O-]`?
Rab9 prom act: inconclusive; SMN2 splice up: inactive; NPC1 prom act: inactive; ELG1 genotoxic: inactive; FLuc modulator: 16.9µM

How did CC1=NN(c2ccccc2)C(=O)/C1=C/c1ccc[nH]1 do in these assays?
Rab9 prom act: inactive; SMN2 splice up: 10µM; NPC1 prom act: inactive; ELG1 genotoxic: inconclusive; FLuc modulator: 17µM

Results for O=C(NNC(=S)Nc1cccc(Cl)c1)c1ccccc1 ?
Rab9 prom act: inactive; NPC1 prom act: inconclusive; ELG1 genotoxic: inactive; FLuc modulator: inconclusive

What do the screens show for `Cc1nc2ccc(S(=O)(=O)CCC(=O)Nc3ccc(Cl)cc3)cc2s1`?
FLuc modulator: inactive

What do the screens show for `O=C(OCc1ccc(C(=O)c2ccccc2)cc1)c1cccc(-c2nnc(-c3ccccc3)o2)c1`?
Rab9 prom act: 1.12µM; SMN2 splice up: inconclusive; NPC1 prom act: inconclusive; ELG1 genotoxic: inconclusive; FLuc modulator: 10.7µM

How did CC(=O)n1nc(-c2ccco2)nc1SCc1ccccc1 do in these assays?
Rab9 prom act: inactive; SMN2 splice up: inactive; NPC1 prom act: inactive; ELG1 genotoxic: inactive; FLuc modulator: inconclusive

Results for O=C(N/N=C/c1ccco1)c1cc(C2CC2)nc2ccccc12 ?
Rab9 prom act: inactive; SMN2 splice up: inactive; NPC1 prom act: inactive; ELG1 genotoxic: inactive; FLuc modulator: inactive

How did CCC(Sc1nc(N)cc(N)n1)C(=O)O (stereo not drawn) do in these assays?
Rab9 prom act: inactive; SMN2 splice up: inactive; NPC1 prom act: inactive; ELG1 genotoxic: inactive; FLuc modulator: inactive

What do the screens show for `COc1ccc(NC(=O)CSc2nc(N)c3cc4c(nc3n2)CCCC4)c(OC)c1`?
Rab9 prom act: inactive; SMN2 splice up: inactive; NPC1 prom act: inactive; ELG1 genotoxic: inactive; FLuc modulator: 12µM

What do the screens show for `COc1ccc(OC)c(CNc2ncc(-c3ccc(Cl)cc3)n2C)c1`?
SMN2 splice up: inactive; FLuc modulator: inactive

What do the screens show for `CCOC(=O)CSc1nc(-c2ccccc2)ns1`?
Rab9 prom act: inactive; SMN2 splice up: inactive; NPC1 prom act: inactive; ELG1 genotoxic: inactive; FLuc modulator: 15µM

What do the screens show for `CCOC(=O)c1[nH]c2ccccc2c1NC(=O)c1cc(OCC)c(OCC)c(OCC)c1`?
SMN2 splice up: inactive; FLuc modulator: inactive

What do the screens show for `CCOC(=O)c1ccc(Nc2nc(N)c3cc(OC)c(OC)cc3n2)cc1`?
Rab9 prom act: inactive; SMN2 splice up: inactive; NPC1 prom act: inactive; ELG1 genotoxic: inactive; FLuc modulator: 7.6µM

What do the screens show for `C=CCn1c(SCc2ccc(C(=O)Nc3ccccc3)cc2)nnc1-c1ccccc1`?
Rab9 prom act: inactive; SMN2 splice up: inactive; NPC1 prom act: inactive; ELG1 genotoxic: inactive; FLuc modulator: 13.5µM

What do the screens show for `Cc1ccc(Nc2nc(-c3ccc(F)cc3)cs2)nc1`?
Rab9 prom act: 3.98µM; NPC1 prom act: 3.55µM; ELG1 genotoxic: inconclusive; FLuc modulator: 4.26µM

How did O=C(O)c1ccccc1C(=O)Nc1cccc([N+](=O)[O-])c1 do in these assays?
Rab9 prom act: inactive; NPC1 prom act: inactive; ELG1 genotoxic: inactive; FLuc modulator: inactive

Results for CCn1c(NCc2ccc(N(C)C)cc2)nc2ccccc21 ?
Rab9 prom act: inactive; SMN2 splice up: inactive; NPC1 prom act: inactive; ELG1 genotoxic: inconclusive; FLuc modulator: 13µM

Results for Cc1ccc(C2=NN3C(=O)c4ccccc4C3C2)cc1 (stereo not drawn) ?
Rab9 prom act: inconclusive; NPC1 prom act: inconclusive; ELG1 genotoxic: inconclusive; FLuc modulator: 17µM

What do the screens show for `O=C(c1ccc2oc(CCc3ccccc3)nc2c1)N1CC[C@H](O)C1`?
Rab9 prom act: 1.4µM; NPC1 prom act: 3.5µM; ELG1 genotoxic: inconclusive; FLuc modulator: inconclusive

How did CCOc1ccc2nc(NC(=O)CSc3ccc(Cl)cc3)sc2c1 do in these assays?
Rab9 prom act: inactive; SMN2 splice up: inactive; NPC1 prom act: inactive; ELG1 genotoxic: inactive; FLuc modulator: inconclusive

Results for O=C(CCc1nc2ccccc2[nH]c1=O)OCc1ccc(S(=O)(=O)N2CCOCC2)cc1 ?
Rab9 prom act: inactive; SMN2 splice up: inactive; NPC1 prom act: inactive; ELG1 genotoxic: inactive; FLuc modulator: inactive

What do the screens show for `N#Cc1ccccc1OCCN1C(=O)c2ccccc2C1=O`?
Rab9 prom act: inactive; NPC1 prom act: inactive; ELG1 genotoxic: 13µM; FLuc modulator: inconclusive

Screens as filed in PubChem.
